# PubChem BioAssay AID720549 (National Center for Advancing Translational Sciences (NCATS), 2013)
# Several values for one entry are separate records, joined by “and”; a condition that tells them apart may be missing. Equal entries are not always repeated. Inconclusive results are not listed. A call without a number means that no potency is given here. More than one record can exist for a structure, and the calls need not agree. Activity calls are given as the source filed them. Calls follow the shape of the dose curve; as a rule, active = well fitted inhibition curve with a large enough effect; inconclusive = small, poorly fitted or top-dose-only effect; inactive = flat fitted curve, though single readings scatter.
# Molecular target: RecQ-like DNA helicase BLM (Homo sapiens) (UniProt P54132)
# Assay: qHTS for Inhibitors of Bloom's syndrome helicase (BLM): Helicase ATPase Orthogonal Confirmatory Assay for SAR
# Details: purified BLM helicase ATPase activity assay; series mostly up to 57.1 µM
# In short: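 Purified BLM (2 nM) in Tris-HCl pH 8.0 with MgCl2, DTT, Tween-20, preincubated 15 min with compound. Reaction with 200 nM ssDNA and 100 uM ATP ran 15 min; ADP-Glo luminescence, four-parameter Hill fit.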
# Chain of RecQ-like DNA helicase BLM (Homo sapiens) (P54132 whole entry, looked up): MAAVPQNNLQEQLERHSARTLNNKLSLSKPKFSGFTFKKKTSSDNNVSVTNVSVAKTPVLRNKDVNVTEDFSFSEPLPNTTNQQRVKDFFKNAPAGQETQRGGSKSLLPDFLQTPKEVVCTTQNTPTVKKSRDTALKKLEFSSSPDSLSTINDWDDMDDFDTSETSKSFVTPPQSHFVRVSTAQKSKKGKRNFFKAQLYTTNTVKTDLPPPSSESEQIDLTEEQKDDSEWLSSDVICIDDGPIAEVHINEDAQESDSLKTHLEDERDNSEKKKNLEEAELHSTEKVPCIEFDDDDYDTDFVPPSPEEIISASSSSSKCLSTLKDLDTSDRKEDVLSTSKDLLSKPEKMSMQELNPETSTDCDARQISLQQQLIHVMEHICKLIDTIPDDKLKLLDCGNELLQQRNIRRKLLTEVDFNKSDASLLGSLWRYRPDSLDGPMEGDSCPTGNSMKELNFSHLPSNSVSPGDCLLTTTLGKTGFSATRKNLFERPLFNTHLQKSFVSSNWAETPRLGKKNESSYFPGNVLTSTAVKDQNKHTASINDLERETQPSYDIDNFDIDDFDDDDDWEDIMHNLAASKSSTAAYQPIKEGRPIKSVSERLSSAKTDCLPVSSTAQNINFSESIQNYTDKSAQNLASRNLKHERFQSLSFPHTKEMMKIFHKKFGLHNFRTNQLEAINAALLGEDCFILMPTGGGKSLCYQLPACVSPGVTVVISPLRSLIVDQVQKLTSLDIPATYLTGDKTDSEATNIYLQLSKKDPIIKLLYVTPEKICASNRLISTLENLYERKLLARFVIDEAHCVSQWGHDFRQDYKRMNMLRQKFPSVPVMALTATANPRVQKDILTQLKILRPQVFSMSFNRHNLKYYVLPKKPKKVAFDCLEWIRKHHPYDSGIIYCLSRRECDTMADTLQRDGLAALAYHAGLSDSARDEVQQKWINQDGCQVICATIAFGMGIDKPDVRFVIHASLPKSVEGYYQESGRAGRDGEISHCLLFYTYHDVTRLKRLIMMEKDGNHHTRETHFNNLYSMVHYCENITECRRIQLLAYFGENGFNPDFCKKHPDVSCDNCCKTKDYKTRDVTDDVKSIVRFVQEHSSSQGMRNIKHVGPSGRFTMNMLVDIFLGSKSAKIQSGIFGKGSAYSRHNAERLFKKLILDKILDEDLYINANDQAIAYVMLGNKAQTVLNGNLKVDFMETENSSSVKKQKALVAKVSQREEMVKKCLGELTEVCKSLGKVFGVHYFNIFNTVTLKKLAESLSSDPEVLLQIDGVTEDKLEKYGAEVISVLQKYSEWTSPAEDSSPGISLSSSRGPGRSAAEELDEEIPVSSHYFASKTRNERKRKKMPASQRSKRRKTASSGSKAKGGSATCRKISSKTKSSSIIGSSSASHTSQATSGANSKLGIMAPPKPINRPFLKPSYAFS
row,SMILES,Potency
1,N/C(=N\c1nnc(-c2ccncc2)s1)Nc1ccc(F)c(C(F)(F)F)c1,inactive and 20.4 µM (active)
2,Cc1ccc(-c2nnc(NC(=O)Nc3ccc4ccccc4c3)s2)cc1,inactive
3,O=C(Nc1ccc(Cl)c([N+](=O)[O-])c1)Nc1nnc(C2CCCCC2)s1,inactive
4,O=C(Nc1ccc(-c2nc3ccccc3[nH]2)cc1)Nc1ccc2c(c1)OCCO2,inactive
5,S=C(Nc1ccc(Cl)c(Cl)c1)Nc1nnc(-c2ccncc2)o1,inactive
6,O=C(Nc1ccc(Cl)c(Cl)c1)Nc1nnc(C2CCCCC2)s1,inactive
7,CCOc1ccc(NC(=O)Nc2ccc(-c3nc4ccccc4[nH]3)cc2)cc1,inactive
8,O=C(Nc1ccc2ccccc2c1)Nc1nnc(-c2ccc(Cl)cc2)s1,inactive
9,O=C(Nc1ccc(Cl)c(Cl)c1)Nc1nc(-c2ccncc2)cs1,inactive
10,CC(C)(C)NC(=O)Nc1nnc(-c2ccncc2)s1,inactive
11,CCOC(=O)c1cccc(NC(=O)Nc2nnc(-c3ccncc3)s2)c1,inactive
12,CC(C)(C)c1cccc(NC(=O)Nc2nnc(-c3ccncc3)s2)c1,inactive
13,O=C(Nc1ccc(-c2nc3ccccc3[nH]2)cc1)Nc1ccc2c(c1)CCCO2,inactive
14,O=C(Nc1ccc2ccccc2c1)Nc1nnc(-c2ccncc2)s1,3.24 µM (active)
15,O=C(Nc1ccc(Cl)nc1)Nc1nnc(-c2ccncc2)s1,1.62 µM (active)
16,O=C(Nc1ccc(-c2ccccc2)cc1)Nc1nnc(-c2ccncc2)s1,inactive
17,Cc1cc(C)c(-c2nnc(NC(=O)Nc3ccc4ccccc4c3)s2)c(C)c1,inactive
18,CC(=O)c1ccc(NC(=O)Nc2nnc(-c3ccncc3)s2)cc1,inactive
19,Cc1cc(NC(=O)Nc2nnc(-c3ccncc3)s2)ccc1C#N,1.29 µM (active)
20,O=C(Nc1ccc(N2CCOCC2)c(F)c1)Nc1nnc(-c2ccncc2)s1,inactive
21,N#Cc1cc(NC(=O)Nc2nnc(-c3ccncc3)s2)ccc1F,1.02 µM (active)
22,O=C(Nc1ccc(Cl)c(Cl)c1)Nc1nnc(Br)s1,inactive
23,O=C(Nc1ccc(F)c(C(F)(F)F)c1)Nc1nnc(-c2ccncc2)s1,inactive
24,O=C(Nc1ccc(Cl)c(Cl)c1)Nc1nnc(N2CCNCC2)s1,inactive
